Hit rate of the full screen: of about 310,000 compounds, about 14,000 (4.5%) showed an effect of 50% or more. Effects have a minus sign here. Shown is part of a subset that was picked to be rich in strong results.
molecular target: human ether-à-go-go-related gene (hERG) potassium channel (human, UniProt Q12809); experiment: primary screen, population patch clamp on CHO cells stably expressing hERG; higher = less effect of the substance
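Further: peak tail current of the secondary pulse compared with the same well before compound.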

Chain of human ether-à-go-go-related gene (hERG) potassium channel (Q12809 whole entry, looked up): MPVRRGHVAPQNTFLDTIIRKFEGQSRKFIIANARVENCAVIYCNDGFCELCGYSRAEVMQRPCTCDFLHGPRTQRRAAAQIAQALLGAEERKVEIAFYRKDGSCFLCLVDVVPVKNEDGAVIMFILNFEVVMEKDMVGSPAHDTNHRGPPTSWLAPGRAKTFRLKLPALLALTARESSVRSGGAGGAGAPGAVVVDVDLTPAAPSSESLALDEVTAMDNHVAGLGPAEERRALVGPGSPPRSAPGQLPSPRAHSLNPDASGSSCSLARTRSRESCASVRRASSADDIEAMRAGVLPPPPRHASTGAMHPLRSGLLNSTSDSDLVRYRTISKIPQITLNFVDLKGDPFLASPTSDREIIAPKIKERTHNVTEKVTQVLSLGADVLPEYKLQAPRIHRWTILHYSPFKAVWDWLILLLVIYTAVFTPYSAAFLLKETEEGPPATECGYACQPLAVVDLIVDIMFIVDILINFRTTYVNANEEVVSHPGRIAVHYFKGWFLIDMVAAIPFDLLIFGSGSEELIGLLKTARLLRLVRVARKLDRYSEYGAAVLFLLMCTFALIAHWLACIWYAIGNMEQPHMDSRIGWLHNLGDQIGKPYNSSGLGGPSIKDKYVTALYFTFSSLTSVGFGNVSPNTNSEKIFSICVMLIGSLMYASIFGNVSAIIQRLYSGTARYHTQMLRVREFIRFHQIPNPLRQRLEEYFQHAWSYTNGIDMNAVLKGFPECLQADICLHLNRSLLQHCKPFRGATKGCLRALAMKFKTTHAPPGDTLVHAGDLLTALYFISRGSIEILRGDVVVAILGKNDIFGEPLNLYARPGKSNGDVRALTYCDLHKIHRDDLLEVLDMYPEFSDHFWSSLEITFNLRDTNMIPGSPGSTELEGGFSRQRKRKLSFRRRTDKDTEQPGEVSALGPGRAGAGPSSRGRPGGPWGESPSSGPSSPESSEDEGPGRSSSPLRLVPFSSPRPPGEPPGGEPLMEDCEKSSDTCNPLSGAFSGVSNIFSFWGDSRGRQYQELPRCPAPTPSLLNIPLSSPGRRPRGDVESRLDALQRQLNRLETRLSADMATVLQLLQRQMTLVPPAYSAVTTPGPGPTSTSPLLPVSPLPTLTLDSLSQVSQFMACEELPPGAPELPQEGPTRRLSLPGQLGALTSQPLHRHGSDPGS

| SMILES | hERG current change (%, negative = inhibition) at 10uM [%] |
| --- | --- |
| CC1CCCC(NC(=O)CCC(=O)c2ccc(F)cc2)C1C (stereo not shown) | 8.27 |
| CSCCC(NC(=O)c1ccccc1Cl)C(=O)NNC(=O)c1csc(N2CCOCC2)n1 (stereo not shown) | -29.9 |
| COc1ccc(C2Nc3ccccc3C(=O)N2Cc2ccccc2)cc1COc1ccccn1 (stereo not shown) | -49.4 |
| CCN(CC)S(=O)(=O)c1cccc(C(=O)Nc2ccccc2)c1 | -28 |
| Cc1noc(C)c1S(=O)(=O)NCc1ccc(CN(C)C)cc1.Cl | 6.09 |
| O=C1c2ccccc2S(=O)(=O)N1CCOc1ccc(F)cc1 | -27.6 |
| COc1ccc(OCC(=O)Nc2ccccc2C(=O)N2CCCC2)cc1 | -7.38 |
| Nc1cc2c(cc1[N+](=O)[O-])OCCO2 | 5.64 |
| Nc1c(NCCc2ccccc2)c2ccccc2oc1=O | -11.9 |
| Cc1ccc(C)c(NS(=O)(=O)c2cc(C(=O)NCC3CCCO3)ccc2C)c1 (stereo not shown) | -47.7 |
| CC1=C(C(N)=O)C(c2ccccc2[N+](=O)[O-])n2ncnc2N1 (stereo not shown) | 7.69 |
| O=C(CSc1nnc(-c2cccnc2)n1Cc1ccco1)c1ccccc1 | -10.3 |
| O=C1OC(c2ccc([N+](=O)[O-])cc2)=N/C1=C/N1CC2CC(C1)c1cccc(=O)n1C2 (stereo not shown) | -55.1 |
| CC1(OC(=O)CCc2ccccc2)C(=O)C=C2C=C(c3ccc(C#N)cc3)N(Cc3ccco3)C=C2C1=O (stereo not shown) | -38.9 |
| Cc1ccc(/C=C2\C(=O)Nc3ccccc32)o1 | 5.04 |
| Cc1ccc(-c2nnc(N3CCCCC3)c3ccccc23)cc1S(=O)(=O)NCC1CCCO1 (stereo not shown) | -16 |
| CCCCCCNS(=O)(=O)c1ccc(OC)c(OC)c1 | -11 |
| COC(=O)c1ccc(/C=N\NC(=O)CC(=O)NCCc2ccccc2)cc1 | 19.8 |
| CN(c1ccc(OCC(=O)O)cc1)S(=O)(=O)c1ccc2ccccc2c1 | 16.1 |
| CCS(=O)(=O)Nc1ccc(C2=NN(C(=O)c3ccco3)C(c3ccco3)C2)cc1 (stereo not shown) | -7.66 |
| C=CCn1c(COc2cccc3cccnc23)nnc1SCC(=O)O | 12.7 |
| COC(=O)CSc1nnc(CNc2ccc(Cl)cc2)n1Cc1ccccc1 | -54.7 |
| CN(C)c1nc2ccccc2c(N)c1-c1ccccc1.O=C(O)C(=O)O | -65.9 |

| SMILES | hERG current change (%, negative = inhibition) at 10uM [%] |
| --- | --- |
| COc1ccccc1NC(=O)CN1CCC(c2nc3ccccc3[nH]2)CC1 | -43.6 |
| Cc1cccc(Cn2c(SCCN3CCOCC3)nc3c2c(=O)n(C)c(=O)n3C)c1 | -26.2 |
| CCn1nc(C)c(CN2CCC(C(=O)Nc3cccc(-c4cccc(F)c4)c3)CC2)c1C | -67 |
| COC(C(=O)Nc1ccnn1C1CCN(Cc2nccs2)CC1)c1ccccc1 (stereo not shown) | 0.847 |
| O=C(CN1CCN(Cc2ccc(Cl)cc2)CC1)N1CCc2ccccc21 | -67.5 |
| CCCOc1ccc(C(=O)N2CCN(Cc3ccc4c(c3)OCO4)CC2)cc1 | -67.7 |
| CCn1c(SCC(=O)N(Cc2ccccc2)C2CCS(=O)(=O)C2)nc2ccccc2c1=O (stereo not shown) | -61 |
| Cc1cccc(NC2=C(NC(=O)c3ccccc3)C(=O)c3ccccc3C2=O)c1 | -19.4 |
| Cc1ccc(C(=O)CCC(=O)NCc2ccc(Cl)cc2)cc1 | -8.52 |
| CC(NC(=S)NC1CCCCC1)c1ccc(C(C)(C)C)cc1 (stereo not shown) | 10.6 |
| Cc1cccc(NC(=O)CNC(=O)Cc2ccc(S(=O)(=O)N3CCOCC3)s2)c1C | 5.91 |
| Cc1ccc(S(=O)(=O)Nc2cccc(C(=O)NCCCN3CCOCC3)c2)cc1F | -10.2 |
| CC12CCC(=O)N1C(C(=O)NNC(=O)c1ccc(Br)cc1)CS2 (stereo not shown) | -8.4 |
| O=C(Nc1ccccc1N1CCN(C(=O)c2ccccc2)CC1)c1ccc2c(c1)OCO2 | -60.7 |
| COc1ccc(OC)c2[nH]c(=O)c(CCNC(=O)C(=O)c3c(C)[nH]c4ccccc34)cc12 | -1.04 |
| COc1ccc(C2CC(c3cccs3)=NN2C(=O)CSc2nc(=O)n3cc(C)ccc3n2)cc1 (stereo not shown) | -64.8 |
| CC(=O)Cc1nsc(NC(=O)c2csc3c2CCCC3)n1 | -8.24 |
| COc1ccccc1C(=O)Nc1ccc2c(c1)nc(CN1CCN(C(C)=O)CC1)n2C | -80 |
| Cc1ccc(N(CC(O)CN2C(=O)NC(C)(C)C2=O)S(=O)(=O)c2ccc([N+](=O)[O-])cc2)cc1 (stereo not shown) | -32.7 |
| CCOc1ccc(NC(=O)CN(C)C(=O)c2cc([N+](=O)[O-])ccc2N2CCOCC2)cc1OCC | -52.5 |
| C(=C\c1ccccc1)/C=N/Nc1ccc2nncn2n1 | -19.7 |
| CC(C)[C@H](NS(=O)(=O)c1ccccc1)C(=O)OCC(=O)Nc1ccccc1Sc1ccccc1 | 1.98 |
| COc1ccc(CNCc2ccc(C(F)(F)F)cc2)cc1OC.O=C(O)C(=O)O | 6.54 |

From article PMC4336329 (PLoS ONE, 2015)
